Experimental data as given in the emibetuzumab library of Makowski et al. (2022).
Some of the results follow. The hit rate among all sequences tested is not known here.

B1: VH:VL chains; a variant is named by its letters at X, in order (parent)
chain 1: QVQLVQSGAEVKKPGASVKVSCKASGYTFTDYXMHWVRQAPGQGLEWMGXVNPNXXXTTYNQKFEGRVTMTTDTSTSTAYMELRSLRSDDTAVYYCARXNXLDXWGQGTTVTVSS
chain 2: DIQMTQSPSSLSASVGDRVTITCSVSSSVSSIYLHWYQQKPGKAPKLLIYSTSNLASGVPSRFSGSGSGTDFTLTISSLQPEDFATYYCQVYSGYPLTFGGGTKVEIK

Variants of: B1
Test: yeast display scFab, FACS + sequencing
Conditions: with MET
In short: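 A heavy-chain CDR mutant scFab library on yeast was enriched magnetically with HGFR-Fc-coated Protein A beads for two rounds and then by FACS after labelling with 1 nM HGFR-Fc and anti-Myc in PBSB with 1% milk for 3 h at room temperature, gating the top 50% antigen-positive cells. Antigen binding was judged positive if a sequence turned up in both antigen-positive deep-sequencing samples and negative if it turned up only in the input.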

| Variant | antigen binding call |
| --- | --- |
| VKGAGAAS | no binding |
| YRRGGAAS | binds |
| VRRGGAAS | binds |
| VRRTSAAS | no binding |
| FRRGGAAS | binds |
| DEGGTAGA | no binding |
| YRRGGSWV | binds |
| YRRRGSVV | binds |
| YRRRGYLV | no binding |
| YRRRGSLV | binds |
| FGRRGAGV | no binding |
| FRRRGSLV | binds |
| YGETGFWY | no binding |
| DKTKSDWV | no binding |
| VAREGDLA | no binding |
| AARADDVY | no binding |
| YRRGGAWV | binds |
| YRRRGSWV | binds |
| YRRRGAWV | binds |
| VRRGGAWV | no binding |
| VRGAGSWV | no binding |
| VRRRGSWV | binds |
| VTEEGSWV | no binding |
| DEGKDDVA | no binding |

| Variant | antigen binding call |
| --- | --- |
| DTGGGDAY | no binding |
| DTTEASLV | no binding |
| FRGRDFVA | no binding |
| FRGRSSVA | binds |
| DRGRDDVA | no binding |
| FRGRDSVA | binds |
| DTGTSDLY | no binding |
| FARAGDWV | no binding |
| FRAGGAGV | binds |
| FRAGGVGV | no binding |
| VRAGDAGV | no binding |
| FRAGDAGV | binds |
| FRARGAGV | binds |
| FEATAAGS | no binding |
| FEAGDDGV | no binding |
| FRARGAGS | binds |
| VKGRADWV | no binding |
| FRAGGSSV | binds |
| YRGRSAGY | binds |
| YRERAAGY | binds |
| YRGRTAAF | binds |
| YRGRTAAY | binds |
| SAGRSDLV chain 1 R67H | no binding |
| SEARSDWV | no binding |

| Variant | antigen binding call |
| --- | --- |
| AARADAGA | no binding |
| YGKRDASY | no binding |
| FKGRSASY | no binding |
| YTKETAAD | no binding |
| YRTRDDLY | no binding |
| YRTRDAGY | binds |
| YRGRSASY | binds |
| YRGRSAAY | binds |
| YRGRTAAD | binds |
| DKGGAVWT | no binding |
| SEARSSSA | no binding |
| DTTKGDVV | no binding |
| DEGGTSSA | no binding |
| DTTRADVD | no binding |
| DRGGDSLD | no binding |
| DRTGDSSS | binds |
| DRGGDDGS | no binding |
| DTTKSSSS | no binding |
| DRGGDSSS | binds |
| DATGGSSS | no binding |
| DKGGSDVV | no binding |
| STRGADAV | no binding |
| DKEEADGV | no binding |
| FRAGSAVV | binds |

| Variant | antigen binding call |
| --- | --- |
| FRTGDDWV | no binding |
| FRAGGAWV | binds |
| FRTGDAWV | binds |
| FRTGDDLV | no binding |
| VATGDSLV | no binding |
| FRTGDSLV | binds |
| SKTKSDVV | no binding |
| SAREGSSA | no binding |
| DEARGAGD | no binding |
| FRTKGAWV | binds |
| FRGRDVVV | no binding |
| FRRGGAWV | binds |
| FATKGAWV | no binding |
| FRRGGAVV | binds |
| AARETVGA | no binding |
| STAESDLD | no binding |
| YAGRGFGF | no binding |
| YAGRSFGS | no binding |
| YAAAAFGY | no binding |
| YRGRGFAS | binds |
| YRGRGFGY | binds |
| YRGRGFGS | binds |
| YRGRGFGF | binds |
| DAGGGAVV | no binding |

| Variant | antigen binding call |
| --- | --- |
| YATGDDVA | no binding |
| DGGGNDLV | no binding |
| VATRGYLV | no binding |
| AARADDVD | no binding |
| YRGKGFGS | binds |
| SRGKSFGS | no binding |
| YRGRGVGF | binds |
| DEGKGFGS | no binding |
| YAKEGDGV | no binding |
| VGKGDDAA | no binding |
| YTTGSASF | no binding |
| YRGRGASF | binds |
| VRTEDASF | no binding |
| YRGRGSSF | binds |
| FRTGDAVF | binds |
| FRTGDAVS | binds |
| FRTGDDSF | no binding |
| FRTGDSAS | binds |
| VTGGDSLV | no binding |
| FKTRDFAY | no binding |
| VEKEGDVY | no binding |
| DATGGASD | no binding |
| YRRRGYVF | binds |
| YRAGGYVD | binds |

| Variant | antigen binding call |
| --- | --- |
| AKGEDSVF | no binding |
| YRRGGYVD | no binding |
| YKRRSSVF | binds |
| YRAGGYVF | binds |
| SEARSSSF | no binding |
| YRRRGSVF | binds |
| YRRRGAVF | binds |
| VAGGAYLY | no binding |
| DTATADWA | no binding |
| FRARGAAV | binds |
| YAARGAAV | no binding |
| YGARNAAV | no binding |
| FRAGGAAV | binds |
| YRARSAAV | binds |
| FRRGDAAV | binds |
| DTAESSSF | no binding |
| YTGTSDGV | no binding |
| VEGGGAVV | no binding |
| FRTKDDVY chain 1 E46K | no binding |
| FRARSAAV | binds |
| DRAGDAAV | no binding |
| SEARSAAV | no binding |
| FRAGGSGD | binds |
| FRKGGSGD | binds |

| Variant | antigen binding call |
| --- | --- |
| FREGGSGD | no binding |
| FAAGGSGD | no binding |
| VGETSYVD | no binding |
| SKAGGVGA | no binding |
| SKAGGAGA | binds |
| SKTRGAGV | no binding |
| SAAGGAGA chain 1 L45S | no binding |
| SKKRGSGA | binds |
| SGEEGSGA | no binding |
| SKTKSSGA | no binding |
| SKAKGSGA | binds |
| SKAKGSGV | binds |
| SKAKGFGV | no binding |
| SKRKSSGA | no binding |
| SKERGDGA | no binding |
| VAATADAV | no binding |
| VAGTSDGA | no binding |
| DATGGFGV | no binding |
| DAGEGFVA | no binding |
| VEEEAFAV | no binding |
| VTGEDSLV | no binding |
| VETGNSGA | no binding |
| YRERGAAF | binds |
| YRERGAGF | binds |

| Variant | antigen binding call |
| --- | --- |
| DRGRDDAA | no binding |
| DAKEGDLV | no binding |
| YRTKASLD | binds |
| YREKGSLD | binds |
| DATGGSLD | no binding |
| YRTGGSLD | binds |
| YRAKGSLD | binds |
| DTREGDVA | no binding |
| STAESDGA | no binding |
| VGEGGDAY | no binding |
| VAEKGFLV | no binding |
| SRRETFVF | no binding |
| DGGTNDVA | no binding |
| VAGTDAGD | no binding |
| FKGEGSLY | no binding |
| FKGRGSLY | binds |
| FKGRGSGY | binds |
| VKGRASGY | no binding |
| YTRGASGA | no binding |
| YTRGAALA | no binding |
| YKRGASLA | binds |
| YTRGADVA | no binding |
| YKRGASVA | binds |
| YTRGAAVA | no binding |

| Variant | antigen binding call |
| --- | --- |
| YRTAGSGD | binds |
| YRTAGAAD | binds |
| YRTAGSSD | binds |
| YRTAGAGD | binds |
| VATGDDGV | no binding |
| STAESSSF | no binding |
| DKTGNDVA | no binding |
| DRAGDDVY | no binding |
| YTGTSAVA | no binding |
| VKGRGSAA | binds |
| SKGRGSAA | binds |
| VKGRADAA | no binding |
| VAGRGSAA | no binding |
| SAGRGSAA | no binding |
| SEGRGDAA | no binding |
| VRGGGFGD | binds |
| VEGGGDGD | no binding |
| AAGRGFLD | no binding |
| VRRANFLD | no binding |
| VRGRGFLD | binds |
| VRGGGFGV | no binding |
